Measurements as given in PubChem BioAssay (Tox21).
“And” between values parts separate entries of the source, which are not always exact repeats. Equal values may be shown once. Results filed as inconclusive are left out. A call without a number means that no potency is given here. Some compounds were tested as several samples or in several runs, with calls that do not always agree. The source made the active and inactive calls. Unless noted, the call rests on the fitted dose curve; in most records, active means well fitted curve in the direction sought with a large enough effect in the repeat runs; inconclusive means weak or mixed curves; inactive means no such curve, though single readings can be large; an effect the other way counts as inactive or inconclusive.

Legend:
[1] = qHTS assay to identify small molecule antagonists of the glucocorticoid receptor (GR) signaling pathway - cell viability counter screen (AID 720693); further: nearly all actives have a fitted effect of over 55% in size; further: potency means the concentration at half of the fitted maximal effect
[2] = qHTS assay for identifying genotoxic compounds that show differential cytotoxicity against isogenic chicken DT40 cell lines with known DNA damage response pathways - wild type cell line (AID 743012); further: nearly all actives have a fitted effect of over 60% in size; further: potency means the concentration at half of the fitted maximal effect
Summary of the method: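 CellTiter-Glo luminescence readout of viability in wild type DT40 cells after 40 h compound exposure at 37 C/5% CO2; 300 cells/well; reagent incubated 30 min at room temperature before reading.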

[3] = qHTS assay for identifying genotoxic compounds that show differential cytotoxicity against isogenic chicken DT40 cell lines with known DNA damage response pathways - Rev3 mutant cell line (AID 743014); further: nearly all actives have a fitted effect of over 55% in size; further: potency means the concentration at half of the fitted maximal effect
[4] = qHTS assay for identifying genotoxic compounds that show differential cytotoxicity against isogenic chicken DT40 cell lines with known DNA damage response pathways - Rad54/Ku70 mutant cell line (AID 743015); further: nearly all actives have a fitted effect of over 60% in size; further: potency means the concentration at half of the fitted maximal effect
[5] = qHTS assay to identify small molecule antagonists of the androgen receptor (AR) signaling pathway using the MDA cell line - cell viability counter screen (AID 743041; further: nearly all actives have a fitted effect of over 45% in size; further: potency means the concentration at half of the fitted maximal effect)
Summary of the method: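 Using the breast carcinoma line MDA-kb2 AR-luc, test chemicals were co-incubated with R1881 for 16 h; CellTiter-Fluor reagent, added at 15.5 h, provided a fluorescence measure of live cells.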

[6] = qHTS assay to identify small molecule antagonists of the androgen receptor (AR) signaling pathway - cell viability counter screen (AID 743033; further: nearly all actives have a fitted effect of over 45% in size; further: potency means the concentration at half of the fitted maximal effect)
[7] = target: Androgen receptor (Homo sapiens) (UniProt P10275); assay: qHTS assay to identify small molecule antagonists of the androgen receptor (AR) signaling pathway (AID 743035; active means well fitted inhibition curve with a large enough effect in the signal ratio in the repeat runs, not every such curve was filed as active; the % refers to the signal ratio)
Sequence of Androgen receptor (Homo sapiens) (P10275 whole entry, looked up): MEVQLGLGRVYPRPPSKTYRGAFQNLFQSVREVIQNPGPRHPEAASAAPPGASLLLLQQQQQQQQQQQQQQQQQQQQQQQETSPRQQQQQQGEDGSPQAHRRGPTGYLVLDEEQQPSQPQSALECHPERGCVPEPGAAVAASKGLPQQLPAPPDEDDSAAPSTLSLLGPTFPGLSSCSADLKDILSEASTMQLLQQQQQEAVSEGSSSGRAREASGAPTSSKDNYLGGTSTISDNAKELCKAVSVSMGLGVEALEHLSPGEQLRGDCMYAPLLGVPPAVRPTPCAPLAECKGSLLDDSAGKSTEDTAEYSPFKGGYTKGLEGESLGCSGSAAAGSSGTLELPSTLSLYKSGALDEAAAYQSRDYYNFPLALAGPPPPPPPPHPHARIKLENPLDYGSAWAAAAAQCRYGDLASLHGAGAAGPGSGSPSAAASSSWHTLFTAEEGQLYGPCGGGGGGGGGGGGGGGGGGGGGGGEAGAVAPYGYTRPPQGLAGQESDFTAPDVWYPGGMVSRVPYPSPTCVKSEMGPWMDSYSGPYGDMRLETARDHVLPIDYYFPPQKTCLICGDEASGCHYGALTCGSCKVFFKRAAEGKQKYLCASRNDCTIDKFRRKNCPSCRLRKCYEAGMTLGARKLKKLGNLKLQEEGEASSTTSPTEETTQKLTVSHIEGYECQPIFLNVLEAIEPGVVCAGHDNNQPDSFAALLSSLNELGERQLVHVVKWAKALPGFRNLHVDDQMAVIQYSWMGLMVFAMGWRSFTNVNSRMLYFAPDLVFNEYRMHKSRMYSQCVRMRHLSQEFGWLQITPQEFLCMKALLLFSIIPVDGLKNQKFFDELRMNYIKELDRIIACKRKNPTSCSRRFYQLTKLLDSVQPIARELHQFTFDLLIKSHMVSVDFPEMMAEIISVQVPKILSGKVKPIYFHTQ
Summary of the method: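 AR-bla HEK293 reporter cells; 4 h settle at 37C/5% CO2; compound + R1881 agonist, 16 h at 37C; LiveBLAzer B/G FRET substrate 2 h RT; fluorescence intensity read. qHTS format.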

[8] = target: Androgen receptor (Homo sapiens) (UniProt P10275); assay: qHTS assay to identify small molecule agonists of the androgen receptor (AR) signaling pathway (AID 743036; active means well fitted activation curve with a large enough effect in the signal ratio in the repeat runs, with a control signal flat, not every such curve was filed as active; the % refers to the signal ratio)
Summary of the method: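 Agonist activity was scored by beta-lactamase reporter fluorescence in stably transfected HEK293 cells exposed to compounds for 16 h at 37C and 5% CO2. Substrate loading took 2 h at room temperature.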

[9] = target: Androgen receptor (Homo sapiens) (UniProt P10275); assay: qHTS assay to identify small molecule agonists of the androgen receptor (AR) signaling pathway using the MDA cell line (AID 743040; further: nearly all actives have a fitted effect of over 20% in size)
Summary of the method: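 Stable MMTV-luciferase reporter in MDA-kb2 cells; note the promoter carries GR as well as AR response elements. 16 h compound treatment, 37C, 0% CO2; ONE-Glo luminescence endpoint.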

[10] = target: Androgen receptor (Homo sapiens) (UniProt P10275); assay: qHTS assay to identify small molecule antagonists of the androgen receptor (AR) signaling pathway using the MDA cell line (AID 743042; further: nearly all actives have a fitted effect of over 55% in size)
Summary of the method: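 Antagonist mode: compounds plus R1881 agonist added to MDA-kb2 AR-luc cells, incubated 16 h at 37C. Luciferase reporter luminescence quantified, with multiplexed CellTiter-Fluor readout for cell viability.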

O=C1O[C@H]([C@@H](O)CO)C(O)=C1O
Potency [1]: inactive
Potency [2]: inactive and 54.5 µM (active)
Potency [3]: inactive and 21.7 µM (active)
Potency [4]: inactive and 48.6 µM (active)
Potency [5]: inactive

CN(C)CCOC(C)(c1ccccc1)c1ccccn1 (stereo not drawn)
Potency [1]: inactive
Potency [2]: inactive
Potency [3]: inactive
Potency [4]: inactive
Potency [5]: inactive

CCCCCCCC(=O)OCC(COC(=O)CCCCCCC)OC(=O)CCCCCCC
Potency [1]: inactive
Potency [2]: inactive
Potency [3]: inactive
Potency [4]: inactive
Potency [6]: inactive
Potency [5]: inactive

F[B-](F)(F)F
Potency [1]: inactive
Potency [2]: inactive
Potency [3]: inactive
Potency [4]: inactive
Potency [5]: inactive

CCCCNC(=O)NS(=O)(=O)c1ccc(C)cc1
Potency [1]: inactive
Potency [2]: inactive
Potency [3]: inactive
Potency [4]: inactive
Potency [5]: inactive

CCCCC1(COC(=O)CCC(=O)O)C(=O)N(c2ccccc2)N(c2ccccc2)C1=O
Potency [1]: inactive
Potency [2]: inactive
Potency [3]: inactive
Potency [4]: inactive
Potency [7]: inactive
outcome [8]: inactive
outcome [9]: inactive
Potency [5]: inactive
Potency [10]: inactive

CN1CCC[C@H]1c1cccnc1
Potency [1]: inactive
Potency [2]: inactive
Potency [3]: inactive
Potency [4]: inactive
Potency [5]: inactive

CCc1nc(N)nc(N)c1-c1ccc(Cl)cc1
Potency [1]: inactive
Potency [2]: 596 nM (active) and 139 nM (active) and 273 nM (active)
Potency [3]: 668 nM (active) and 196 nM (active) and 109 nM (active)
Potency [4]: 1.5 µM (active) and 392 nM (active) and 217 nM (active)
Potency [5]: inactive

CCN(CC)C(=O)c1cccc(C)c1
Potency [1]: inactive
Potency [2]: inactive
Potency [3]: inactive
Potency [4]: inactive
Potency [5]: inactive

O=C(Nc1ncc([N+](=O)[O-])s1)c1cccs1
Potency [1]: 9.52 µM (active)
Potency [2]: 23.7 µM (active)
Potency [3]: 29.8 µM (active)
Potency [4]: 26.6 µM (active)
outcome [9]: inactive
Potency [10]: inactive

CCCCOC(=O)c1ccc(O)cc1
Potency [1]: inactive
Potency [2]: inactive
Potency [3]: inactive and 61.1 µM (active)
Potency [4]: inactive and 61.1 µM (active)
Potency [7]: inactive
outcome [8]: inactive
outcome [9]: inactive
Potency [5]: inactive
Potency [10]: inactive

O=c1[nH]cc(F)c(=O)[nH]1
Potency [1]: inactive
Potency [2]: 21.1 µM (active) and 27.9 µM (active)
Potency [3]: 50.4 µM (active) and 27.9 µM (active)
Potency [4]: 21.1 µM (active) and 40 µM (active) and 17.6 µM (active)
Potency [6]: inactive
Potency [5]: inactive

NC(CO)(CO)CO
Potency [1]: inactive
Potency [2]: inactive
Potency [3]: inactive
Potency [4]: inactive
Potency [5]: inactive

CCCCCCCCCCCC[N+](C)(C)Cc1ccccc1
Potency [1]: 8.49 µM (active) and 19.1 µM (active) and 18.9 µM (active)
Potency [2]: 422 nM (active) and 151 nM (active) and 1.05 µM (active)
Potency [3]: 298 nM (active) and 67.3 nM (active) and 1.05 µM (active)
Potency [4]: 668 nM (active) and 107 nM (active) and 1.05 µM (active)
Potency [5]: 29.8 µM (active) and 23.9 µM (active) and 37.4 µM (active)

CN(C)C(=O)Nc1ccc(Cl)c(Cl)c1
Potency [1]: inactive
Potency [2]: inactive
Potency [3]: inactive and 54.5 µM (active)
Potency [4]: inactive
Potency [7]: inactive
outcome [8]: inactive
outcome [9]: inactive
Potency [5]: inactive
Potency [10]: inactive

CNNCc1ccc(C(=O)NC(C)C)cc1
Potency [1]: inactive
Potency [2]: inactive
Potency [3]: inactive
Potency [4]: inactive
Potency [5]: inactive

O=C(O)CC(O)C(=O)O (stereo not drawn)
Potency [1]: inactive
Potency [2]: inactive
Potency [3]: inactive
Potency [4]: inactive
Potency [5]: inactive

COc1ccc(C(Cl)=C(c2ccc(OC)cc2)c2ccc(OC)cc2)cc1
Potency [1]: inactive
Potency [2]: 23.7 µM (active) and 24.3 µM (active)
Potency [3]: 29.8 µM (active) and 48.3 µM (active) and 27.3 µM (active)
Potency [4]: 26.6 µM (active) and 60.8 µM (active) and 24.3 µM (active)
Potency [6]: inactive
Potency [5]: inactive

NC(=O)n1c(O)c(C(=O)c2cccs2)c2cc(Cl)ccc21
Potency [1]: inactive
Potency [6]: inactive
Potency [5]: inactive

O=C1OC2(c3ccccc31)c1cc(Br)c(O)c(Br)c1Oc1c2cc(Br)c(O)c1Br
Potency [1]: inactive
Potency [2]: inactive
Potency [4]: inactive
Potency [6]: inactive
Potency [5]: 11.9 µM (active) and 7.81 µM (active) and 17.7 µM (active)

Nc1ccc([N+](=O)[O-])cc1O
Potency [1]: inactive
Potency [3]: 47.2 µM (active)
Potency [4]: 55.5 µM (active)
Potency [5]: 54.5 µM (active)

CN1[C@@H]2CC(OC(=O)[C@H](CO)c3ccccc3)C[C@H]1[C@@H]1O[C@@H]12 (stereo partly drawn)
Potency [1]: inactive
Potency [5]: inactive

CN(C)C(=S)SC(=S)N(C)C
Potency [1]: inactive
Potency [2]: 944 nM (active) and 1.11 µM (active) and 172 nM (active)
Potency [3]: 1.19 µM (active) and 886 nM (active) and 96.9 nM (active)
Potency [4]: 750 nM (active) and 789 nM (active) and 96.9 nM (active)
Potency [5]: 6.99 µM (active) and 6.27 µM (active) and 1.22 µM (active)

Nc1ccc(S(N)(=O)=O)cc1
Potency [1]: inactive
Potency [2]: inactive
Potency [3]: 68.9 µM (active) and inactive
Potency [4]: inactive and 61.4 µM (active)
Potency [5]: inactive

CN(C)CCOC(c1ccccc1)c1ccccc1
Potency [1]: inactive
Potency [6]: inactive
Potency [7]: inactive
outcome [8]: inactive
outcome [9]: inactive
Potency [5]: inactive

CN(N=O)C(=O)N[C@@H]1[C@@H](O)[C@H](O)[C@@H](CO)O[C@@H]1O
Potency [1]: inactive
Potency [2]: inactive
Potency [3]: inactive
Potency [4]: inactive
Potency [5]: inactive

O=CC(=O)c1ccccc1
Potency [1]: inactive
Potency [2]: inactive
Potency [4]: inactive
Potency [6]: inactive
Potency [5]: inactive

CCN(Cc1c(F)cccc1Cl)c1c([N+](=O)[O-])cc(C(F)(F)F)cc1[N+](=O)[O-]
Potency [2]: 30.6 µM (active)
Potency [3]: 27.3 µM (active)
Potency [4]: 24.3 µM (active)
Potency [5]: inactive

COc1ccc(CN(CCN(C)C)c2ccccn2)cc1
Potency [1]: inactive
Potency [2]: inactive
Potency [3]: inactive
Potency [4]: inactive
Potency [5]: inactive

O=C1c2c(O)cccc2Cc2cccc(O)c21
Potency [1]: inactive
Potency [2]: inactive
Potency [3]: inactive
Potency [4]: inactive
Potency [5]: inactive

CC(=O)CCC(=O)O
Potency [1]: inactive
Potency [2]: inactive
Potency [3]: inactive
Potency [4]: inactive
Potency [5]: inactive

OC[C@H]1O[C@H](O[C@]2(CCl)O[C@H](CCl)[C@@H](O)[C@@H]2O)[C@H](O)[C@@H](O)[C@H]1Cl
Potency [1]: inactive
Potency [2]: inactive
Potency [3]: inactive
Potency [4]: inactive
Potency [5]: inactive

CCCCCCCCCCCCCCCC[N+](C)(C)Cc1ccccc1
Potency [1]: 21.3 µM (active) and 22.6 µM (active) and 35.3 µM (active)
Potency [2]: 596 nM (active) and 794 nM (active) and 350 nM (active)
Potency [3]: 750 nM (active) and 631 nM (active) and 783 nM (active)
Potency [4]: 668 nM (active) and 891 nM (active) and 1.39 µM (active)
Potency [5]: 35.5 µM (active) and 27.8 µM (active)

CCOC(N)=O
Potency [1]: inactive
Potency [2]: inactive
Potency [3]: inactive
Potency [4]: inactive
Potency [5]: inactive

O=c1[nH]cnc2c1ncn2[C@H]1CC[C@@H](CO)O1
Potency [1]: inactive
Potency [2]: inactive
Potency [4]: inactive and 61.1 µM (active)
Potency [5]: inactive

COc1ccc2cc(S(=O)(=O)N[C@H](CC(=O)N[C@H](Cc3ccc(CN4[C@H](C)CCC[C@@H]4C)cc3)C(=O)N(C)C(C)C)c3ccc4c(c3)OCO4)ccc2c1
Potency [2]: 7.28 µM (active)
Potency [3]: 9.17 µM (active)
Potency [4]: 5.16 µM (active)
Potency [6]: 20.7 µM (active)

Cc1cccc(C)c1
Potency [1]: inactive
Potency [2]: inactive
Potency [3]: inactive
Potency [4]: inactive
Potency [5]: inactive

COc1cccc(O)c1O
Potency [1]: inactive
Potency [3]: 25.3 µM (active)
outcome [9]: inactive
Potency [5]: inactive

CC(C)C(=O)Nc1ccc([N+](=O)[O-])c(C(F)(F)F)c1
Potency [1]: inactive
Potency [2]: 13.3 µM (active) and 44.5 µM (active) and 19.3 µM (active)
Potency [3]: 29.8 µM (active) and 25 µM (active) and 30.6 µM (active)
Potency [4]: 18.8 µM (active) and 22.3 µM (active) and 19.3 µM (active)
Potency [5]: inactive

CCCCC(CC)C(=O)O (stereo not drawn)
Potency [1]: inactive
Potency [5]: inactive

Nc1ccc(O)c([N+](=O)[O-])c1
Potency [4]: 65.6 µM (active)
Potency [6]: inactive

C1=CC2C3C=CC(C3)C2C1 (stereo not drawn)
Potency [1]: inactive
Potency [3]: 47.7 µM (active)
Potency [6]: inactive
Potency [5]: inactive

Cc1cc(=O)oc2cc(O)ccc12
Potency [1]: inactive
Potency [2]: inactive
Potency [3]: inactive
Potency [4]: inactive
Potency [5]: inactive

CC(C)c1c(C(=O)Nc2ccccc2)c(-c2ccccc2)c(-c2ccc(F)cc2)n1CC[C@@H](O)C[C@@H](O)CC(=O)O
Potency [1]: inactive
Potency [6]: inactive
Potency [5]: inactive

CC(C)NCC(O)c1ccc(O)c(O)c1 (stereo not drawn)
Potency [1]: inactive
Potency [2]: inactive and 61.1 µM (active)
Potency [3]: 61.1 µM (active)
Potency [6]: inactive
Potency [5]: inactive

CCCC[P+](CCCC)(CCCC)CCCC
Potency [1]: inactive
Potency [2]: 1.08 µM (active) and 7.84 µM (active) and 4.33 µM (active)
Potency [3]: 684 nM (active) and 3.93 µM (active)
Potency [4]: 609 nM (active) and 3.5 µM (active)
Potency [5]: inactive

Nc1c(N=Nc2ccc(-c3ccc(N=Nc4cc(S(=O)(=O)O)c5ccccc5c4N)cc3)cc2)cc(S(=O)(=O)O)c2ccccc12
Potency [1]: inactive
Potency [2]: inactive and 6.85 µM (active)
Potency [3]: inactive and 34.3 µM (active)
Potency [4]: 54.4 µM (active)
Potency [5]: 26.6 µM (active) and 30.6 µM (active)
